Structures are written as SMILES. This is part of a sample that, as a whole, favours compounds with a hit. Of some 83,000 tested, about 20% had one in any assay.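 48-hour exposure, single concentration, 96-well plates; percent growth endpoint where 0 means no net growth. Active: below 10.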 Values without a mark were called inactive. Active and inactive are the calls of the source.

The subject of this experiment is HL-60(TB) leukemia. As to the kind of experiment: NCI-60 one-dose screen, 48 h (100 = growth as untreated, 0 = no growth, -100 = all killed). Particulars: 10 µM unless noted.
As for `N#Cc1cnn(C(=O)c2ccccc2Br)c1NC(=O)c1ccc(Br)cc1Cl`, the growth is 107%.
Then `COc1ccc(-c2nc3cc(C)ccc3n2CC(=O)N=Nc2c(O)[nH]c3ccc(OC)cc23)cc1`, with -62.1% (active).
Then `CC1=C(C(=O)OCc2ccccc2)C(c2cccc3ccccc23)n2c(nc3ccccc32)N1` (stereo not given), with 1.4% (active); and `CN(C)CCn1c2ccccc2c2nc3ccc([N+](=O)[O-])cc3nc21`, with 5.67% (active); and `CCN1CCN(Cc2ccc(C(=O)Nc3cccc(-c4cn(-c5ccc6oc(=O)ccc6c5)nn4)c3)cc2C(F)(F)F)CC1`, with 27.7%.
Under `CN1CCN(c2ccc(C(=O)/C=C/c3ccc(C#N)cc3)cc2)CC1` stands 65.1%; under `COc1ccc2[nH]c(O)c(N=Nc3nc(-c4ccccc4)cs3)c2c1`, 71.6%; under `Clc1ccc(-c2nc3c4c(-c5ccccc5)c(-c5ccccc5)n(Cc5ccccc5)c4ncn3n2)cc1`, -27.7% (active).
Turning to `COC(=O)c1c(C(=O)OC)c2ccc3c4ccccc4ccc3n2c1C(=O)C(C)Br` (stereo not given), the growth was 39%.
Then `COc1ccc2[nH]c(=O)c(CSc3ccccc3Nc3nccc(-c4ccc5c(c4)OCO5)n3)cc2c1`, with 74%; and `CC(=O)c1cc(C(=O)c2ccc3c(c2)NC(=O)CO3)n2ccc3ccccc3c12`, with 94.7%; and `Cc1ccc2nc(COc3ccc(C(=O)NNC(=S)NC(=O)c4ccccc4)cc3)[nH]c2c1`, with 70.7%.
Under `O=C(c1cc2cc(OCCCN3CCC3)ccc2[nH]1)N1C[C@@H](CCl)c2c1cc(OCc1ccccc1)c1ccccc21` stands -33.7% (active); under `COc1ccc2[nH]c(=O)c(CSc3ccccc3Nc3nccc(-c4ccc(Cl)cc4)n3)cc2c1`, 23.2%.
Take `CCCn1c(=O)c2[nH]c(-c3ccc(OCc4nc5ccccc5[nH]4)cc3)nc2n(CCC)c1=O`: the growth is 85.3%.
Under `O=C(N/N=C/c1ccoc1)c1[nH]c2ccc(Br)cc2c1-c1ccccc1` stands -27.3% (active); under `C(=C\c1cc(/C=C/c2ccccc2)c2ccccc2n1)/c1ccccc1`, 2.48% (active).
Then `COc1cc(C2CC(c3ccc(S(=O)(=O)NCCNc4nc(Nc5ccc(F)cc5)nc(N(C)C)n4)cc3)=Nc3c(N)nc(N)nc3N2)cc(OC)c1OC` (stereo not given), with 80.3%; and `O=c1c(-c2nc(-c3ccccc3)c(-c3ccccc3)[nH]2)coc2ccc(F)cc12`, with 54.3%; and `COc1ccc(NC(=O)Nc2nc3ccc([N+](=O)[O-])cc3s2)cc1`, with 2.05% (active).
`COc1cc(-c2nc3cc(Cl)c(Cl)cc3[nH]2)ccc1OCc1nnc(-c2cccs2)o1`: the growth was 72%.
Turning to `COc1ccc(-c2nc3ccc(-c4nnc(SCc5ccccc5)o4)cc3[nH]2)cc1OC`, the growth is 78.4%.
For the molecule `COc1ccc(NC(=O)Nc2ccc(OCC(=O)N=Nc3c(O)[nH]c4ccc([N+](=O)[O-])cc34)cc2)cc1`, the growth is 99%.
In the case of `CO[C@@H]1CSSC1Cn1nc(-c2ccc(Oc3ccccc3)cc2)c2c(N)ncnc21` (stereo not given in full), the growth was 13.3%.
Then `CC(=O)c1cc(C(=O)c2ccccc2)n2c1ccc1ccccc12`, with 94.7%; and `Cn1cc(-c2cc3nc(-c4cn(C)c5ncccc45)cc(N)n3n2)c2ccccc21`, with -44.8% (active).
As to `C=C1CCC2C3(C)COC(c4ccccc4)OC3CCC2(C)C1CC(NCc1ccccc1)C1=CCOC1=O` (stereo not given), the growth was 43.6%.
Then `Fc1ccc(F)c(CNc2nc(SCCN3CCOCC3)nc3c2cnn3CC(Cl)c2ccc(Br)cc2)c1` (stereo not given), with -12.3% (active).
Under `CCOP(=O)(OCC)O[C@H]1CCC(=O)[C@@H]2[C@H]1[C@H]1C[C@@H]3[C@@]4(C)CCCC(C)(C(=O)OC)[C@@H]4CC[C@@]23C=C1C(C)C` (stereo not given in full) stands 36.4%; under `Cc1cc(C)cc(NC(=O)Cn2cc(COn3nnc4ccccc43)nn2)c1`, 92.6%.
Under `CN(C)c1nc(NCCNS(=O)(=O)c2ccc(C(=O)/C=C/c3ccccc3)cc2)nc(Nc2ccc(F)cc2)n1` stands 14%; under `CN(C)c1nc(NCCNS(=O)(=O)c2ccc(C(=O)/C=C/c3ccccc3)cc2)nc(N2CCOCC2)n1`, 33%; under `Cn1cc(-c2cc(N)n3nc(-c4cn(C)c5ncccc45)cc3n2)c2cccnc21`, 39.2%.
For the molecule `COc1ccc(CCN2C(=O)/C(=C/c3csc(C#N)n3)SC2=S)cc1`, the growth is -23.8% (active).
Under `COc1cc2oc(-c3cccc(C(=O)Nc4ccc(Cl)cc4)c3)cc(=O)c2c(OCCNC(=O)CNC(=O)OC(C)(C)C)c1OC` stands 55.5%; under `CCn1c(SCC(=O)Nc2ccc(-c3nc4ccccc4[nH]3)cc2)nc2ccccc2c1=O`, 0.454% (active).
Under `COc1ccc(NC2=C(I)C(=O)C(C)=C(C)C2=O)cc1` stands -35.7% (active).
Under `C#CCN(C)CCCOc1ccc(N(C)C(=O)c2cc(C(C)C)c(O)cc2O)cc1Cl` stands -40.7% (active); under `COc1ccc(/C=N/NC(=O)Cn2nc(Cc3ccc(OC)cc3)c3onc(C)c3c2=O)cc1`, 27.6%.
For the molecule `C=C1CC[C@@H]2[C@]3(C)COC(c4cn[nH]c4-c4ccc(Br)cc4)O[C@@H]3CC[C@@]2(C)[C@@H]1C/C=C1/C(=O)OCC1O` (stereo not given in full), the growth was -8.14% (active).

Values taken from PubChem BioAssay (NCI).
